Measured values as given in the supplement of paper PMC10849652.
The full data set covers some 8,800 targets. This sample favours those with a hit. About 0.5% of all pairs of compound and target were hits. Values without a mark were called inactive.

Columns and labels:
Assay in all cases: log2 fold change, soluble protein after heating vs DMSO (PISA); higher = thermal stabilisation; K562 lysate, 10 uM; active = over 0.2 and 3.5 SD of the protein, either way, in both replicates (recomputed)
[1] = compound: CCCS(=O)(=O)Nc1ccc(F)c(C(=O)c2c[nH]c3ncc(-c4ccc(Cl)cc4)cc23)c1F [vemurafenib]
Summary of the method: (§1)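 Thermal stability, expressed as log-two fold change relative to solvent controls, is given from duplicates. Crude K562 extract in PBS pH 7.4 with 1 mM MgCl2, at 1 mg/mL protein, was treated with 10 μM compound for 30 min and heated in aliquots for 3 min across 48°C-58°C. After pooling, adjustment to 0.5% NP-40 at 4°C and centrifugation at 21,000xg for 90 min, supernatant protein was measured by TMTpro 16plex LC-MS/MS with channel sums equalised.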

[2] = compound: CCCS(=O)(=O)Nc1ccc(F)c(C(=O)c2c[nH]c3ncc(Cl)cc23)c1F
Summary of the method: as §1

[3] = compound: CCN(CCCOc1ccc2c(Nc3cc(CC(=O)Nc4cccc(F)c4)[nH]n3)ncnc2c1)CCOP(=O)(O)O [barasertib]
Summary of the method: as §1

[4] = compound: CC[C@@H]1C(=O)N(C)c2cnc(Nc3ccc(C(=O)NC4CCN(C)CC4)cc3OC)nc2N1C1CCCC1
Summary of the method: as §1

[5] = compound: CC[C@@H]1C(=O)N(C)c2cnc(Nc3ccc(C(=O)N[C@H]4CC[C@H](N5CCN(CC6CC6)CC5)CC4)cc3OC)nc2N1C(C)C [volasertib]
Summary of the method: as §1

[6] = compound: CCn1c(C(=O)N(C2CC2)C2CC2)cc2c3c(ncn3C)c(Nc3cc(C)n(C)n3)nc21
Summary of the method: as §1

[7] = compound: CCn1cc(-c2ccnc3[nH]c(-c4cccc(CN(C)C)c4)cc23)c(-c2ccc(NC(=O)N(C)C)cc2)n1
Summary of the method: as §1

[8] = compound: CN1CCC(CNc2ccc3ncc(-c4cccc(OC(F)(F)F)c4)n3n2)CC1
Summary of the method: as §1

[9] = compound: CN1CCN(CCOc2cc(OC3CCOCC3)c3c(Nc4c(Cl)ccc5c4OCO5)ncnc3c2)CC1 [saracatinib]
Summary of the method: as §1

[10] = compound: CN1CCN(c2nc(C3=C(c4c[nH]c5ccccc45)C(=O)NC3=O)c3ccccc3n2)CC1 [sotrastaurin]
Summary of the method: as §1

[11] = compound: CN1CC[C@H](c2c(O)cc(O)c3c(=O)cc(-c4ccccc4Cl)oc23)[C@H](O)C1 [alvocidib]
Summary of the method: as §1

[12] = compound: CN1CCc2c(c3ccccc3n2Cc2ccc(C(=O)NO)cc2)C1 [Tubastatin A]
Summary of the method: as §1

[13] = compound: CNC(=O)C1=CC=CC=C1NC2=NC(=NC=C2Cl)NC3=C(C=C(C=C3)N4CCOCC4)OC
Summary of the method: as §1

[14] = compound: CNC(=O)c1ccc(Nc2ncc(C(F)(F)F)c(NCc3nccnc3N(C)S(C)(=O)=O)n2)cc1 [defactinib]
Summary of the method: as §1

[15] = compound: CNc1nc(-c2ccc3c(N)n[nH]c3c2)cc(N2C[C@@H](C(=O)NC3CCCCC3)CC[C@H]2C)n1
Summary of the method: as §1

[16] = compound: COC(=O)N[C@@H](C)CNc1nccc(-c2cn(C(C)C)nc2-c2cc(Cl)cc(NS(C)(=O)=O)c2F)n1 [encorafenib]
Summary of the method: as §1

[17] = compound: COC(=O)[C@H](CCSC)NC(=O)C1=C(C=C(C=C1)NC[C@H](CS)N)C2=CC=CC=C2
Summary of the method: as §1

[18] = compound: COc1cc(Nc2ncc3c(n2)-c2ccc(Cl)cc2C(c2c(F)cccc2OC)=NC3)ccc1C(=O)O [alisertib]
Summary of the method: as §1

[19] = compound: COc1cc2nc(-c3cc(F)ccc3O)nc(N[C@@H]3CNC[C@H]3C(C)(C)O)c2cc1OC
Summary of the method: as §1

[20] = compound: COc1cc2ncnc(Nc3ccc(F)c(Cl)c3)c2cc1OCCCN1CCOCC1 [gefitinib]
Summary of the method: as §1

UniProt P15260, sequence (P15260 whole entry, looked up): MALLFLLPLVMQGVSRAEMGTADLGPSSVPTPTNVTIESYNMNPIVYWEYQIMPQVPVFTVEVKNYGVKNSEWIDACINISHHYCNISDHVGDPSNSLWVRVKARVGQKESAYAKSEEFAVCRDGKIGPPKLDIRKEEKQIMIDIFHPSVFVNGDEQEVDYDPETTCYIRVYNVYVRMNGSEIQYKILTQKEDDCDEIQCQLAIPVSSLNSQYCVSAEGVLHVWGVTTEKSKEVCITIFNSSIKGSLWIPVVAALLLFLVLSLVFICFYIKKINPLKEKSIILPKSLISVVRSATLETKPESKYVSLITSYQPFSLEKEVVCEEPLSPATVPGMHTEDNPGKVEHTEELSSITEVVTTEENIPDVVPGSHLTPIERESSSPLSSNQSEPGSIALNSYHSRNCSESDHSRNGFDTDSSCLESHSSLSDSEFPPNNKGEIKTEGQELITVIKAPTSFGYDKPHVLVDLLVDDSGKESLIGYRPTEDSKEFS
UniProt A6NDN3, sequence (A6NDN3 whole entry, looked up): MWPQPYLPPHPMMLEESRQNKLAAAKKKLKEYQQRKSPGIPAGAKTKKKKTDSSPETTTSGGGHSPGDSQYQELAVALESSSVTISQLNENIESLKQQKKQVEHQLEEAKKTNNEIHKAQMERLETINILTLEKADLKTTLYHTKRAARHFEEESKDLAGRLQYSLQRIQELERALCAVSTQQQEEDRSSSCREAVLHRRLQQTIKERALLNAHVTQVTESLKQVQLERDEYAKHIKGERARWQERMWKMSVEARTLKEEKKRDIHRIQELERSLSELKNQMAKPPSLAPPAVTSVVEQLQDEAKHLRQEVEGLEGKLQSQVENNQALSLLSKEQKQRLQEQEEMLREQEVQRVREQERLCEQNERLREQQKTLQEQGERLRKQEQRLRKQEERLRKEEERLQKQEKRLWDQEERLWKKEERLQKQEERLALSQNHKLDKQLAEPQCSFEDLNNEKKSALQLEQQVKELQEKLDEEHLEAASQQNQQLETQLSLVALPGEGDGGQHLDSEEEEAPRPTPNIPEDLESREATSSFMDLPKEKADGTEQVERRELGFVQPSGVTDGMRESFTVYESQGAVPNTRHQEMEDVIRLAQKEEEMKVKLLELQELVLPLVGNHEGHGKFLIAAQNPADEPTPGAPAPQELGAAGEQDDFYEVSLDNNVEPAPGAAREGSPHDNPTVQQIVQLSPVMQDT
UniProt Q6NT76, sequence (Q6NT76 whole entry, looked up): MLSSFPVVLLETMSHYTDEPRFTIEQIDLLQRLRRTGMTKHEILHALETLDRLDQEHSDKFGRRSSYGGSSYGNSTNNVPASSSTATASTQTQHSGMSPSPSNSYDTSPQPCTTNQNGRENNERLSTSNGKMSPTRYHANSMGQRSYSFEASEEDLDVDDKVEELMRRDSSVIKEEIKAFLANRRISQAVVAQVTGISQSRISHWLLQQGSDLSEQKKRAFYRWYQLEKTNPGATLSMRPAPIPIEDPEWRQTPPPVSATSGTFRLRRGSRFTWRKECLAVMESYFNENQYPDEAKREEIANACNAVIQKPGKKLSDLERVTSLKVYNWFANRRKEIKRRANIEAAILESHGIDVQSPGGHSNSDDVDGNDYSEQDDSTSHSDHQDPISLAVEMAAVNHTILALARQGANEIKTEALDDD
UniProt Q16836, sequence (Q16836 whole entry, looked up): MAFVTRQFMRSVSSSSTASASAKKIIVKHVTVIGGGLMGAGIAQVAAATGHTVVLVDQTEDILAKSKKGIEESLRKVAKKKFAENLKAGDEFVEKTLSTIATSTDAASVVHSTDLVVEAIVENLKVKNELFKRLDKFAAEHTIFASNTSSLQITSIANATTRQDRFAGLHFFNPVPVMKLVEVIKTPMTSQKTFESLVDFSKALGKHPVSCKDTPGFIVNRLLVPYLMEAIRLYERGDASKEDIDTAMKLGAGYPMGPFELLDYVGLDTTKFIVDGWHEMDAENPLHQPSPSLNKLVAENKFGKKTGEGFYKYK
UniProt Q96AB3, sequence (Q96AB3 whole entry, looked up): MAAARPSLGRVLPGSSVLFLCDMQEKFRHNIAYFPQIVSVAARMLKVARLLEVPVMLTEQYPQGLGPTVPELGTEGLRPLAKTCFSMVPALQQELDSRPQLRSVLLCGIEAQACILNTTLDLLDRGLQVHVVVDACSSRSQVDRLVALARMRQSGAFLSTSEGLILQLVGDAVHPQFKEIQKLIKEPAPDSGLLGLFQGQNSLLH
UniProt Q8NEC7, sequence (Q8NEC7 whole entry, looked up): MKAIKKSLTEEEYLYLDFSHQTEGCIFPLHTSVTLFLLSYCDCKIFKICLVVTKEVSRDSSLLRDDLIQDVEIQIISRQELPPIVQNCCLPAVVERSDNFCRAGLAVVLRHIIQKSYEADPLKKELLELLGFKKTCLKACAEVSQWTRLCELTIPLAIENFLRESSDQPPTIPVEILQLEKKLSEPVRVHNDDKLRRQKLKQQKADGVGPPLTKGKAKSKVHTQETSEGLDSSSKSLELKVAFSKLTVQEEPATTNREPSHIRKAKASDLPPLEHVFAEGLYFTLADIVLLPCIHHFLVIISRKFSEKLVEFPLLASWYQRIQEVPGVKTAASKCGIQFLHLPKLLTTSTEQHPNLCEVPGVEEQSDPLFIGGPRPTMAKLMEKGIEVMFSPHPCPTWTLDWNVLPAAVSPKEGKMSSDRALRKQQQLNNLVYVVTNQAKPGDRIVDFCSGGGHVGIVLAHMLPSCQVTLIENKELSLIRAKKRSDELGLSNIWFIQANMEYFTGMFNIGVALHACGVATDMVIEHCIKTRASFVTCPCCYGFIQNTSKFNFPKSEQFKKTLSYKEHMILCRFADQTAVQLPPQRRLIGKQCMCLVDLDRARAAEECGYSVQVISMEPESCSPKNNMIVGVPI
UniProt Q14103, sequence (Q14103 whole entry, looked up): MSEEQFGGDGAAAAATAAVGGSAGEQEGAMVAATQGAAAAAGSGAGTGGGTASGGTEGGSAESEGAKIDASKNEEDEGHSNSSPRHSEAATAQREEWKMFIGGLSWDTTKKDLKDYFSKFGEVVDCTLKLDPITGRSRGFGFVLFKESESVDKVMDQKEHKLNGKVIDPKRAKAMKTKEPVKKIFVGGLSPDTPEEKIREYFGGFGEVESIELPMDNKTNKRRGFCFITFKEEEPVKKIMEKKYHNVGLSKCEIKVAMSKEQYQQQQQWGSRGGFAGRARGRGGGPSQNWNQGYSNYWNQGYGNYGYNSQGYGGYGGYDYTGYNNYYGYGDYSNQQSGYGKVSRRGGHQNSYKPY
UniProt Q9NVR2, sequence (Q9NVR2 whole entry, looked up): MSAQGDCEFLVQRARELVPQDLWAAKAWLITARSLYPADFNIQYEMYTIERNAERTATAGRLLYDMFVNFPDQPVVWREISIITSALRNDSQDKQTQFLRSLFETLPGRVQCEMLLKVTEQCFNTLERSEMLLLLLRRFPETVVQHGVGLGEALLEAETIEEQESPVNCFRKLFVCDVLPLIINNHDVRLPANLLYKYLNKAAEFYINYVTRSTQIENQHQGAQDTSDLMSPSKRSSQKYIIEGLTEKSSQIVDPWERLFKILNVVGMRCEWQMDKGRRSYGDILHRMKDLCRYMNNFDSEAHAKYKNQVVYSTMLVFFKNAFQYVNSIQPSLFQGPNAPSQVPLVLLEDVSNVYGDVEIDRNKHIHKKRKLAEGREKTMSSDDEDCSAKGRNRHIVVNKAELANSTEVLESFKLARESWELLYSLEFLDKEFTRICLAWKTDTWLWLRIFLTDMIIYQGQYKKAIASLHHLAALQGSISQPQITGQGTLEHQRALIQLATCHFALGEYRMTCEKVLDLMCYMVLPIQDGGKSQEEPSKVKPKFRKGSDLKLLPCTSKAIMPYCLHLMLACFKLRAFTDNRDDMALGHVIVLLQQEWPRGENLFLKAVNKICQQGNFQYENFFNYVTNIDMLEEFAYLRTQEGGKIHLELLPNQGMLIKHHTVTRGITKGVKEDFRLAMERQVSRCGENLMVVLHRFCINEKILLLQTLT
UniProt Q9Y6M1, sequence (Q9Y6M1 whole entry, looked up): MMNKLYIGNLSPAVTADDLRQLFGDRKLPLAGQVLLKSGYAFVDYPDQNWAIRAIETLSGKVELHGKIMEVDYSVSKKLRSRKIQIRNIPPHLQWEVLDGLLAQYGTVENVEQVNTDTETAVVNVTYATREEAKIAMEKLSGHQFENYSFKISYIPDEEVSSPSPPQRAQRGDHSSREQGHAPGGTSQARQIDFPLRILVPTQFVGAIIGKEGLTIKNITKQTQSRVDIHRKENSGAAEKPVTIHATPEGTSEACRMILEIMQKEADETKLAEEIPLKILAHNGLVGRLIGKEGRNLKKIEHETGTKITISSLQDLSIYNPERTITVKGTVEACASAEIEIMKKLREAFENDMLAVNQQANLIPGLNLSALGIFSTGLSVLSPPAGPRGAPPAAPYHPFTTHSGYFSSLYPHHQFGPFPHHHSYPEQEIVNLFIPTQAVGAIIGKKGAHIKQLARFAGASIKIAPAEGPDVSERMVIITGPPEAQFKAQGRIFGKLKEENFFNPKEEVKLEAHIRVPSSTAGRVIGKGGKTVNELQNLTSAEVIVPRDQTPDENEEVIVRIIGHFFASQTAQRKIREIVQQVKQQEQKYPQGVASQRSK
UniProt Q6DN03, sequence (Q6DN03 whole entry, looked up): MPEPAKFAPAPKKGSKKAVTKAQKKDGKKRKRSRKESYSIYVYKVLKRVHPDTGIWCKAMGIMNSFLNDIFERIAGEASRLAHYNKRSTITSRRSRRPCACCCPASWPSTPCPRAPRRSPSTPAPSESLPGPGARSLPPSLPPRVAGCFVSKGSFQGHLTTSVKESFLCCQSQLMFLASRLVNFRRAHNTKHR
UniProt Q9NVX0, sequence (Q9NVX0 whole entry, looked up): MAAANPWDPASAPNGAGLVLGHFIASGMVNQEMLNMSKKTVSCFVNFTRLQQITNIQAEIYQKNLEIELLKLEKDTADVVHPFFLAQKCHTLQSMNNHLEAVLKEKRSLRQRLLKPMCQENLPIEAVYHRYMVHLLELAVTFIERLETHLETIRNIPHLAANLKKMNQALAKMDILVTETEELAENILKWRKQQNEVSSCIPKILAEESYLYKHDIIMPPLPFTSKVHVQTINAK

| Target | log2 fold change [1] | log2 fold change [2] | log2 fold change [3] | log2 fold change [4] | log2 fold change [5] | log2 fold change [6] | log2 fold change [7] | log2 fold change [8] | log2 fold change [9] | log2 fold change [10] | log2 fold change [11] | log2 fold change [12] | log2 fold change [13] | log2 fold change [14] | log2 fold change [15] | log2 fold change [16] | log2 fold change [17] | log2 fold change [18] | log2 fold change [19] | log2 fold change [20] |
| --- | --- | --- | --- | --- | --- | --- | --- | --- | --- | --- | --- | --- | --- | --- | --- | --- | --- | --- | --- | --- |
| HNRNPD isoform 3 (UniProt Q14103) | 0.024 | -0.028 | -0.033 | 0.128 | 0.014 | 0.077 | -0.077 | -0.023 | 0.048 | -0.066 | 0.017 | 0.008 | 0.004 | 0.117 | 0.146 | 0.036 | 0.016 | 0.024 | 0.001 | 0.113 |
| IFNGR1 (UniProt P15260) | 0.182 | -0.07 | -0.051 | 0.234 | 0.08 | -0.153 | -0.641 (active) | 0.331 | 0.032 | -0.018 | -0.348 | 0.157 | -0.022 | -0.164 | 0.272 | -0.018 | -0.002 | 0.138 | 0.106 | -0.036 |
| GSTCD (UniProt Q8NEC7) | 0.028 | 0.057 | -0.039 | -0.018 | -0.05 | 0.011 | -0.055 | -0.015 | 0.034 | 0.037 | 0.03 | -0.13 | 0.055 | -0.002 | -0.013 | 0.052 | 0.138 | -0.068 | 0.002 | 0 |
| GOLGA6B (UniProt A6NDN3) | 0.015 | -0.003 | 0.2 | 0.149 | -0.006 | 0.078 | -0.086 | 0.102 | 0.101 | -0.004 | -0.019 | -0.054 | -0.002 | 0.018 | -0.086 | -0.048 | -0.053 | -0.074 | 0.043 | 0.065 |
| HECTD4 (UniProt J3KPF0) | 0.04 | 0.035 | 0.014 | 0.009 | -0.09 | 0.037 | 0.007 | 0.043 | 0.006 | -0.024 | -0.027 | -0.075 | 0.001 | 0.012 | -0.017 | -0.072 | 0.146 | 0.013 | 0.045 | -0.043 |
| HSPA8 (UniProt E9PK54) | -0.047 | 0.014 | -0.113 | -0.071 | -0.056 | 0.08 | -0.144 | 0.052 | 0.108 | 0.028 | -0.047 | 0.036 | -0.066 | -0.041 | -0.05 | -0.025 | -0.004 | -0.016 | 0.016 | -0.051 |
| GSTZ1 (UniProt G3V4T6) | -0.013 | -0.024 | 0.018 | -0.101 | -0.02 | -0.029 | -0.116 | 0.087 | -0.012 | -0.018 | -0.016 | 0.018 | 0.01 | 0.061 | 0.028 | -0.045 | 0.35 (active) | 0.023 | 0.049 | 0.002 |
| KDM1A (UniProt O60341) | 0.021 | 0.004 | 0.014 | -0.011 | -0.046 | -0.011 | -0.065 | -0.016 | -0.001 | 0.005 | -0.034 | -0.067 | -0.023 | -0.003 | 0.013 | 0.003 | 0.095 | 0.012 | 0.001 | 0.006 |
| HADH isoform 2 (UniProt Q16836) | -0.032 | -0.022 | -0.049 | 0.002 | 0.004 | 0.009 | 0.066 | -0.054 | -0.096 | 0.004 | 0.048 | 0.003 | -0.024 | 0.061 | 0.09 | -0.048 | 0.03 | 0.021 | -0.002 | 0.042 |
| HIST2H2BC (UniProt Q6DN03) | -0.261 | 0.026 | -0.029 | -0.05 | 0.013 | 0.033 | 0.291 (active) | -0.024 | 0 | -0.01 | 0.024 | 0.004 | 0.019 | -0.148 | -0.003 | 0.092 | 0.143 | 0.005 | 0.008 | -0.12 |
| IGF2BP2 (UniProt Q9Y6M1) | 0.05 | 0.026 | -0.005 | -0.1 | -0.049 | 0.02 | -0.066 | 0.036 | 0.014 | 0.026 | 0.016 | -0.124 | 0.043 | -0.008 | -0.014 | 0.004 | 0.201 | 0.042 | -0.005 | 0.001 |
| INTS7 (UniProt Q9NVH2) | -0.059 | -0.058 | 0.335 | -0.073 | 0.013 | 0.028 | 0.027 | 0.039 | 0.005 | -0.057 | -0.012 | 0.008 | -0.025 | -0.125 | -0.017 | 0.067 | 0.017 | -0.022 | -0.018 | 0.028 |
| ISOC2 (UniProt Q96AB3) | 0.048 | 0.033 | -0.12 | 0.096 | 0.013 | -0.043 | 0.02 | -0.08 | -0.047 | 0.002 | 0.004 | -0.017 | 0.076 | 0.121 | -0.024 | 0.014 | 0.122 | 0.022 | 0.043 | -0.045 |
| HMBOX1 isoform 5 (UniProt Q6NT76) | 0.028 | -0.086 | -0.001 | 0.122 | -0.059 | -0.038 | -0.043 | -0.071 | -0.003 | -0.013 | -0.078 | -0.003 | -0.005 | 0.012 | 0.066 | -0.037 | -0.016 | -0.156 | 0.02 | -0.091 |
| HAUS2 (UniProt Q9NVX0) | -0.076 | -0.005 | 0.097 | 0.018 | 0.038 | 0.036 | 0.141 | -0.089 | 0.048 | -0.007 | 0.069 | -0.079 | 0.041 | -0.171 | -0.047 | 0.088 | 0.043 | -0.037 | 0.014 | -0.049 |
| INTS10 (UniProt Q9NVR2) | -0.008 | -0.183 | 0.061 | -0.129 | -0.088 | -0.021 | 0.14 | -0.054 | 0.052 | 0.023 | -0.009 | -0.143 | -0.033 | 0.016 | -0.045 | -0.017 | 0.043 | -0.093 | -0.097 | 0.049 |
